Experiment [1] is described as follows: Cell Viability - LYMP2-008 (AID 980). Further: nearly all actives have a fitted effect of over 60% in size. Further: potency means the concentration at half of the fitted maximal effect. In short, it runs like this: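 LYMP2-008 lymphoblastoid cells (2500/well) plated 5 h, then treated 24 h at 37 C in complete medium. Viability read as intracellular ATP by CellTiter-Glo luminescence after 30 min at room temperature; AC50 from Hill fits.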
Experiment [2] in a line: Cell Viability - LYMP2-010 (AID 981). Further: nearly all actives have a fitted effect of over 55% in size. Further: potency means the concentration at half of the fitted maximal effect. In short, it runs like this: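 Human lymphoblastoid LYMP2-010 cells (2500/well) treated 24 h at 37 C in complete medium; viability read as intracellular ATP by CellTiter-Glo luminescence. AC50 from Hill fits of concentration-response data; tetraoctylammonium bromide positive control.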
A short description of experiment [3]: Cell Viability - LYMP2-012 (AID 982).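 Further: cellular ATP by luciferase luminescence where a drop means cytotoxicity; cells exposed to compound for one day before reading; nearly all actives have a fitted effect of over 55% in size.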 Further: potency means the concentration at half of the fitted maximal effect.
Experiment [4] is described as follows: Cell Viability - LYMP2-014 (AID 983). Further: nearly all actives have a fitted effect of over 50% in size. Further: potency means the concentration at half of the fitted maximal effect. In short, it runs like this:
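LYMP2-014 human lymphoblastoid cells, 2500/well, treated 24 h at 37 C in complete medium; viability by CellTiter-Glo ATP luminescence after 30 min at room temperature. AC50 from Hill fits of qHTS concentration-response; tetraoctylammonium bromide positive control.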

Experiment [5] can be described thus: Cell Viability - LYMP2-016 (AID 984). Further: nearly all actives have a fitted effect of over 55% in size. Further: potency means the concentration at half of the fitted maximal effect. The procedure, abridged: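 Cytotoxicity was scored by luminescent ATP content (CellTiter-Glo) after 24 h compound exposure at 37 C of a human lymphoblastoid line at 2500 cells/well. Concentration-response data were fitted to the Hill equation for AC50.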
Experiment [6] in a line: Cell Viability - LYMP2-020 (AID 986). Further: nearly all actives have a fitted effect of over 55% in size. Further: potency means the concentration at half of the fitted maximal effect. The procedure, abridged:
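Human lymphoblastoid LYMP2-020 cells (2500/well) preincubated 5 h at 37 C, then treated 24 h at 37 C. Viability measured as intracellular ATP by CellTiter-Glo luminescence after 30 min at room temperature; AC50 from Hill fits.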

Experiment [7] can be described thus: Cell Viability - LYMP2-022 (AID 987). Further: nearly all actives have a fitted effect of over 55% in size. Further: potency means the concentration at half of the fitted maximal effect. The procedure, abridged: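 LYMP2-022 lymphoblastoid cells (2500/well, complete medium) were treated with compounds for 24 hours at 37 C; intracellular ATP was then read by CellTiter-Glo luminescence after 30 min at room temperature. AC50 values were derived from Hill-equation fits.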
The nature of experiment [8]: Cell Viability - LYMP2-024 (AID 988). Further: nearly all actives have a fitted effect of over 60% in size. Further: potency means the concentration at half of the fitted maximal effect. In short, it runs like this:
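Human lymphoblastoid LYMP2-024 cells (2500/well) rested 5 hr, then treated with compound for 24 hr at 37 C in complete medium. Viability was measured as intracellular ATP by CellTiter-Glo luminescence. AC50 values came from Hill-equation fits.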

Experiment [9] is described as follows: Cell Viability - LYMP2-026 (AID 989). Further: nearly all actives have a fitted effect of over 50% in size. Further: potency means the concentration at half of the fitted maximal effect. In short, it runs like this: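 Human lymphoblastoid LYMP2-026 cells, 2500/well, exposed to compound 24 h at 37 C in complete medium. Viability as intracellular ATP by CellTiter-Glo luminescence; AC50 from Hill fits of qHTS concentration-response.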
Experiment [10] deals with Alpha-galactosidase A (Homo sapiens) (UniProt P06280). Put plainly: Counterscreen for Glucocerebrosidase Inhibitors: qHTS Assay for Human alpha-Galactosidase at pH 4.5 (AID 992). Further: 0% is about no effect. In short, it runs like this:
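Concentration-response curves (0.7 nM to 77 uM final) were modeled with the Hill equation to give AC50. Reactions: 2 nM enzyme, 80 uM fluorogenic alpha-galactoside, pH 4.5 citric acid buffer, 20 min, room temperature.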

Experiment [11] in a line: Cell Viability - LYMP1-002 - Assay at 24 hr (AID 993). Further: potency means the concentration at half of the fitted maximal effect. The procedure, abridged:
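Human lymphoblastoid LYMP1-002 cells (2500/well) treated 24 h at 37 °C; viability as intracellular ATP by CellTiter-Glo luminescence. Tetraoctylammonium bromide as positive control; AC50 from Hill-equation fits of qHTS concentration-response.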

Experiment [12] addresses alpha-glucosidase (Oryza sativa, rice) (UniProt Q653V4). Put plainly: Counterscreen for Glucocerebrosidase Inhibitors: qHTS Assay for Rice alpha-Glucosidase at pH 5.0 (AID 997).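 Further: 0% = full activity with enzyme and -100% = basal without enzyme.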 The procedure, abridged:
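Rice alpha-glucosidase (4 nM final) with 400 uM 4-methylumbelliferyl-alpha-D-glucopyranoside in citrate buffer pH 5.0, 20 min at room temperature, stopped at pH 10; fluorescence 365/440 nm, compounds 0.7 nM–77 uM, AC50 from Hill fits.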

Experiment [13] is described as follows: qHTS Assay for Lipid Storage Modulators (AID 1519; calls by dose curve; on activity change, negative = inhibition: on the % scale 0 is the no-effect control and ±100 the full control effect). As to conditions: Drosophila S3 cells, BODIPY lipid droplet/cell ratio, laser cytometry, cells loaded with oleic acid. In short, it runs like this:
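Cells seeded at 5,000 per well were treated with compounds over a concentration series and loaded with oleic acid (400 uM, as added). Lipid droplet fluorescence (488 nm excitation, 500-530 nm channel) was read by laser-scanning cytometry and normalized to 20 uM Triacsin C.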

The target in experiment [14] is DNA repair nuclease/redox regulator APEX1 (Homo sapiens) (UniProt P27695). Put plainly: qHTS Validation Assay for Inhibitors of the Human Apurinic/apyrimidinic Endonuclease 1 (APE1) (AID 1705;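 further: TAMRA fluorescence gain over two minutes as APE1 cuts a quenched THF abasic duplex; on the % scale 0 is the no-effect control and ±100 the full control effect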). The procedure, abridged:
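Activity read as rising fluorescence (598 nm emission, 525 nm excitation) from incision of a TAMRA/BHQ-2 duplex carrying a THF abasic site (50 nM). Compound and enzyme sat 15 min at RT before substrate start; signal change between first and third 60-s reads.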
(In general: In qHTS, concentration-response curves come from the screen itself.)

A short description of experiment [15]: Counterscreen for APE1 Inhibitors: Fluorescent Dye Displacement Validation Assay (AID 1707).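 Further: plate controls were ThO with dsDNA and no compound for no effect and ThO without dsDNA for full effect.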 The procedure, abridged: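 Assay buffer: Tris-HCl pH7.5 with 50mM NaCl, 2 mM MgCl2, 0.01% Tween-20. Dye 250 nM, duplex 50 nM final. Readout: decrease in ThO endpoint fluorescence, 480 nm excitation, 540 nm emission.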
Background: The purpose of a counterscreen is to sort out artefacts and off-target activity.

The nature of experiment [16]: Cell Viability - LYMP2-006 (AID 978). Further: nearly all actives have a fitted effect of over 60% in size. Further: potency means the concentration at half of the fitted maximal effect. The procedure, abridged:
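Potency values are Hill-fit AC50s for decreases in intracellular ATP (CellTiter-Glo luminescence). LYMP2-006 lymphoblastoid cells, 2500 per well, were exposed to compound in complete culture medium for 24 hr at 37 C.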

A short description of experiment [17]: Cell Viability - LYMP2-007 (AID 979).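 Further: cells exposed to compound for 24 h before reading; nearly all actives have a fitted effect of over 60% in size.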 Further: potency means the concentration at half of the fitted maximal effect. In short, it runs like this: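 Human lymphoblastoid LYMP2-007 cells (2500/well) preincubated 5 h at 37 C, then treated 24 h at 37 C in complete medium. Viability by CellTiter-Glo ATP luminescence after 30 min at room temperature; AC50 from Hill fits.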
The nature of experiment [18]: Cell Viability - LYMP2-018 (AID 985).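 Further: compound exposure lasted 24 hr at 37 °C; nearly all actives have a fitted effect of over 50% in size.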 Further: potency means the concentration at half of the fitted maximal effect. In short, it runs like this: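 Human lymphoblastoid LYMP2-018 cells, 2500/well, settled 5 hr at 37 C then exposed to compound 24 hr at 37 C; intracellular ATP measured by CellTiter-Glo luminescence. AC50 from Hill-equation concentration-response fits.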
Where [19] appears, read: measured here: cell count channel max response.
Setting [20] is: measured here: lipid channel max response.

Several values for one entry are separate records, joined by “and”; a condition that tells them apart may be missing. Equal values may be shown once. Inconclusive results are not listed. Activity calls are given as the source filed them. Unless noted, the call rests on the fitted dose curve; in most records, active means well fitted curve in the direction sought with a large enough effect; inconclusive means small, poorly fitted or top-dose-only effect, or another doubt; inactive means no such curve, though single readings can be large; an effect the other way counts as inactive or inconclusive.

Chain of Alpha-galactosidase A (Homo sapiens) (P06280 whole entry, looked up): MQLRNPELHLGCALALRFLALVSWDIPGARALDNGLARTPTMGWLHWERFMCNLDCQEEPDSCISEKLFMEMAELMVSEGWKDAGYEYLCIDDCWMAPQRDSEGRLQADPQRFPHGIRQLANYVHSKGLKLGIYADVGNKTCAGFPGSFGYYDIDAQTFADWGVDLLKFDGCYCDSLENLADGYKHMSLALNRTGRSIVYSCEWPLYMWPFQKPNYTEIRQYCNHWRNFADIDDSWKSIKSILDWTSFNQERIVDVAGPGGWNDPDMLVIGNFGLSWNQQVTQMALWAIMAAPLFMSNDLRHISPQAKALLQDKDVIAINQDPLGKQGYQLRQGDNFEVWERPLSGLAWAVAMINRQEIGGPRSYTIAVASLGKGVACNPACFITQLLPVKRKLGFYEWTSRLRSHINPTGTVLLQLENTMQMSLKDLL
Chain of DNA repair nuclease/redox regulator APEX1 (Homo sapiens) (P27695 whole entry, looked up): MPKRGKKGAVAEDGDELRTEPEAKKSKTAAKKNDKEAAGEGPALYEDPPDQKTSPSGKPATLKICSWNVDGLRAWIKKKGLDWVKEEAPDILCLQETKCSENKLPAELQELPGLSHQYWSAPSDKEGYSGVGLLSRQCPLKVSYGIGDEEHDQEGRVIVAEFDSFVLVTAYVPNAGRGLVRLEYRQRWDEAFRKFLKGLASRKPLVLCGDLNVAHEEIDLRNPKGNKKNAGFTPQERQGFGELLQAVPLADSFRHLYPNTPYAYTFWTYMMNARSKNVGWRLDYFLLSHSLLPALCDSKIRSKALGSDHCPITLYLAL

Turning to `Oc1ccc(O)cc1`, the Potency in [1] was 50.1 µM (active); in [2], 39.8 µM (active); in experiment [3], 50.1 µM (active); in experiment [6], 50.1 µM (active); in [7], 39.8 µM (active); in experiment [8], 50.1 µM (active). In experiment [11], the Potency was 39.8 µM (active). For the same compound, the Potency result in [4], in [5], in experiment [9] and in [14] was “inactive” throughout. Besides, the outcome in [10], in experiment [12] and in [15] was inactive. Also, in [13] (at 57.5 µM (top of the series)), the activity change, negative = inhibition is -1.63% (inactive) and -0.961% (inactive). In addition, the max response in experiment [13] (setting [19]) is 3.88% and -20.5%; in experiment [13] (setting [20]) it was 3.65% and -23.9%.
For `COc1cc(NS(C)(=O)=O)ccc1Nc1c2ccccc2nc2ccccc12`, the result in [10] and in [12] was inactive. Further, the activity change, negative = inhibition in experiment [13] (at 57.5 µM (top of the series)) is 0.361% (inactive). For the same compound, the max response in experiment [13] (setting [19]) was -18.5%; in experiment [13] (setting [20]) it was -18.7%.
`CC(C)(C)CC(C)(C)c1ccc(OCCOCC[N+](C)(C)Cc2ccccc2)cc1`: the Potency was 25.1 µM (active) in [16]; 25.1 µM (active) in experiment [17]; 31.6 µM (active) in experiment [1]; 31.6 µM (active) in experiment [2]; 20 µM (active) in experiment [3]; 31.6 µM (active) in [4]. The Potency is 31.6 µM (active) in experiment [5]; 25.1 µM (active) in experiment [18]; 25.1 µM (active) in experiment [6]; 15.8 µM (active) in [7]; 31.6 µM (active) in experiment [8]; 31.6 µM (active) in experiment [9]. For the same compound, the Potency in [11] is 50.1 µM (active).
For the compound `CC(O)C(=O)O` (centres undefined), the Potency result in experiment [16], in [17], in [1], in [2], in experiment [3] and in experiment [4] was “inactive” each time. The Potency result in experiment [5], in experiment [18], in experiment [6], in [7], in [8] and in experiment [9] was “inactive” in each case. The Potency result in experiment [11] is “inactive”.
As for `CC(=O)Oc1ccc(C(c2ccc(OC(C)=O)cc2)c2ccccn2)cc1`, the Potency entry in experiment [16], in [17], in [1], in experiment [2], in [3] and in experiment [4] was “inactive” in each case. The Potency result in experiment [5], in [18], in [6], in experiment [7], in experiment [8] and in experiment [9] was “inactive” throughout. For the same compound, the Potency entry in [11] is “inactive”. The activity change, negative = inhibition in experiment [13] (at 25.7 µM (top of the series)) was -1.79% (inactive). The max response in experiment [13] (setting [19]) is -13.8%; in experiment [13] (setting [20]), -14.3%.

(Values after PubChem BioAssay (NCATS).)
